# From PMC5540273 (PLoS ONE, 2017)
# Legend:
# Settings in all cases: concentration: 1 μM, replicates: in singlicate; n = 1
# MST1 = system: T1, MST1
# T1 construct: gene STK4
# MST2 = system: T2, MST2
# T2 construct: gene STK3
# MST3 = system: T3, MST3
# T3 construct: gene STK24
# MST4 = system: MST4
# MTOR = system: MTOR
# MUSK = system: MUSK
# MYLK2 = system: MYLK2
# MYLK4 = system: MYLK4
# MYLK = system: MYLK
# MYO3A = system: MYO3A
# 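Further: KINOMEscan kinase panel screen.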
SMILES,%Inh (MST1) [%],%Inh (MST2) [%],%Inh (MST3) [%],%Inh (MST4) [%],%Inh (MTOR) [%],%Inh (MUSK) [%],%Inh (MYLK2) [%],%Inh (MYLK4) [%],%Inh (MYLK) [%],%Inh (MYO3A) [%]
COc1ccc(Nc2ncc(C#N)c(Nc3ccccc3C(N)=O)n2)cc1N1CCN(C)CC1.Cl [GSK1558669],98.3,51,95.5,99.4,0,80,98.2,98.2,99.4,76
CC(=O)Nc1ccc(COc2ccc(Nc3ccnc4cc(-c5ccccn5)ccc34)cc2)cc1.Cl [GW440148],0,30,22,0,13,8,3,16,13,27
NS(=O)(=O)CCc1cccc(Nc2nccc(-c3c(-c4cccc(NC(=O)c5c(F)cccc5F)c4)nn4ccccc34)n2)c1 [GSK336735],94.9,74,13,0,8,40,0,0,14,26
COc1ccc(COc2cc(-n3cnc4ccccc43)sc2C(N)=O)cc1 [GSK1024304],0,0,0,0,0,14,0,0,0,0
NS(=O)(=O)c1cccc(-c2ccc3nccc(-c4cccc(S(N)(=O)=O)c4)c3c2)c1 [GW867253],11,0,5,0,32,10,0,2,0,0
O=C1NC(=O)C(N2CCc3ccccc32)=C1c1cccc(Cl)c1 [SB-408010],0,63,4,0,0,0,0,0,8,9
c1ccc(-c2n[nH]cc2-c2ccnc3ccccc23)nc1 [GW271431],5,13,2,0,9,15,12,24,20,31
N#Cc1ccc(-c2cc(-c3c[nH]nc3-c3ccccn3)ccn2)cc1 [GW693028],4,0,0,0,14,0,0,0,8,15
O=C(Nc1n[nH]c2cc(-c3cccc(F)c3)ccc12)C1CC1 [SB-735464],11,0,17,17,0,0,77,6,2,3
O=C(NCCNc1ccnc(Nc2ccc(F)cc2)n1)Nc1ccccc1F [GSK1379880],0,0,0,0,10,5,1,0,9,0
Cn1ccc2ncnc(Oc3ccc(NC(=O)Nc4ccncc4)c(Cl)c3)c21,0,0,0,0,11,0,11,0,0,14
O=c1cc(N2CCOCC2)nc2n(Cc3cccc(F)c3)ccn12 [GSK2297430],23,0,3,0,52,3,0,0,4,0
O=C(c1ccc(-c2cc(-c3c[nH]nc3-c3ccccn3)ccn2)cc1)N1CCOCC1 [GW812171],4,0,0,0,17,0,0,26,0,6
COc1cc2c(cc1OC[C@@H](O)CO)ncc1c3ccc(C#N)cc3[nH]c21,0,67,11,12,52,0,44,99,3,0
CCn1cnc2c(N)ncnc21 [GW345098],8,7,20,0,0,2,2,7,29,12
Cc1nnc(-c2ccc3ncc(-c4ccc(S(C)=O)cc4)n3c2)o1 (stereo not shown),0,0,14,0,29,0,8,5,18,0
CN(C1=C(c2ccccc2)C(=O)NC1=O)c1ccccc1 [SB-334860],0,6,7,0,28,0,11,19,11,33
Cc1ccc(NC(=O)c2ccnc(N3CCN(C)CC3)c2)cc1-c1ccc(C(=O)NCC2CC2)cc1 [GW775604],27,11,0,0,0,4,0,0,0,0
CC(C)(C)n1cnc2c(N)ncnc21 [SKF-97359],9,0,44,0,6,0,0,0,27,0
